Records with an inconclusive call do not appear. Calls of active or inactive are those of the source. The call rests on the fitted dose curve; in most records, active means well fitted inhibition curve with a large enough effect; inconclusive means small, poorly fitted or top-dose-only effect; inactive means no such curve, though single readings can be large or run the other way.
Test: Acumen qHTS Assay for Inhibitors of the mTORC1 Signaling Pathway in MEF (Tsc2-/-, p53-/-) Cells: Hit Validation;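 further: phospho-rpS6 Ser235/236 immunofluorescence normalized to propidium iodide cell count; nearly all actives have a fitted effect of over 65% in size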;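 on activity change, negative = inhibition: cells exposed to compound for 24 hours; plate controls were DMSO for no effect and 7.5 nM rapamycin control for full effect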
Details: Acumen imaging; activity change, negative = inhibition: at 37.3 µM (top of the series)
Potency means the concentration at half of the fitted maximal effect.

Structure (SMILES)	activity change, negative = inhibition [%]	Potency
CCCCNC(=O)CSc1c2c(nc3ccc(Cl)cc13)CCCC2	-28.5	–
O=C(CN1C(=O)C(c2ccc(F)cc2)=NC12CCCCCC2)Nc1ccccc1Cl	12.4	–
CCOc1cc(-c2nnc(SCC(=O)NCc3ccccc3)nc2-c2ccc(OC)c(OCC)c2)ccc1OC	–	2.07 µM (active)
CCCCOCc1cc(CN2CCN(c3cccc(Cl)c3)CC2)c(O)c2ncccc12	–	2.61 µM (active)
Cc1ccccc1NC(=O)Cn1cc(C(=O)c2cccs2)c2ccccc21	1.72	–
CC(C)CS(=O)(=O)c1oc(-c2ccc(F)cc2)nc1S(=O)(=O)c1ccccc1	-152	–
Cc1ccc(-n2ncc(C(=O)NCCCN3CCc4ccccc4C3)c2C2CCN(C(=O)OC(C)(C)C)CC2)c(C)c1	-11.4	–
COC(=O)c1ccccc1NC(=O)Cn1c(=O)n(-c2ccc(C)cc2)c(=O)c2ccccc21	–	5.85 µM (active)
O=S(=O)(NCC(c1ccco1)N1CCN(c2ccc(F)cc2)CC1)c1ccccc1 (configuration not stated)	12.9	–
CCOc1cc(CNc2ccc(O)cc2)ccc1OCc1ccc(Cl)cc1	-17.1	–
CCCCn1c(=N)n(CCOc2ccccc2OC)c2ccccc21	–	4.65 µM (active)
COc1ccc(-c2[nH]nc3nc(-c4cc(OC)c(OC)c(OC)c4)cc(C(=O)O)c23)cc1	15.4	–
O=C(NC1CCCCC1)/C(=C/c1ccc(Cl)cc1)NC(=O)c1ccccc1	-5.63	–
CCOC(=O)c1ccc(NC(=O)c2nc(S(=O)(=O)Cc3ccccc3)ncc2Cl)cc1	–	4.65 µM (active)
Cc1ccc(S(=O)(=O)c2nnn3c2nc(NCc2cccs2)c2sccc23)cc1	-1.4	–
COc1ccc(-c2nc(C)c(CCNC(=O)c3ccccc3Br)s2)cc1OC	-7.02	–
Cc1ccc(NC(=O)CCNS(=O)(=O)c2cccc3nonc23)cc1Cl	5.73	–
O=C(c1ccc(CS(=O)c2ccccc2Cl)o1)N1CCN(c2cccc(Cl)c2)CC1 (configuration not stated)	–	0.521 µM (active)
COc1cc(Cl)c(C)cc1Nc1c2c(nc3ccccc13)CCC2	–	0.927 µM (active)

Structure (SMILES)	activity change, negative = inhibition [%]	Potency
Cc1cccc(CS(=O)(=O)c2ncc(Cl)c(C(=O)NCc3ccccc3)n2)c1	-111	–
CCCS(=O)(=O)c1ncc(Cl)c(C(=O)N2CCN(c3ccc(OC)cc3)CC2)n1	–	7.36 µM (active)
CCOc1ccc(CNC(=O)c2ccccc2NC(=O)c2nsc3ccccc23)cc1	-112	–
COc1ccc(-c2nc(S(=O)(=O)c3ccc(Cl)cc3)c(N3CCCCCC3)o2)cc1	2.12	–
CN1CCN(C2(CNC(=O)COc3ccc(C(C)(C)C)cc3)CCCCC2)CC1	–	14.7 µM (active)
COc1cccc(-c2nc(S(=O)(=O)c3ccc(Cl)cc3)c(NCc3ccccc3)o2)c1	29.5	–
CCCCNC(=O)CSc1nc2nc(C)c(Cc3ccccc3C)c(C)n2n1	7.74	–
COc1ccc(N2CCN(C(=O)C(C)n3nc(C)c4sc5ccccc5c4c3=O)CC2)cc1 (configuration not stated)	1.14	–
COc1ccc(OCC(=O)Nc2ccc3nn(-c4ccc(OC)cc4)nc3c2)cc1	11.1	–
CC1=C(C(=O)Nc2ccc(C)cc2C)C(c2cc(Br)ccc2F)n2ncc(C(=O)Nc3ccc(C)cc3)c2N1 (configuration not stated)	–	9.27 µM (active)
Nc1nnc(SCC(=O)Nc2cccc(F)c2)s1	16.3	–
CCC(C)S(=O)(=O)c1oc(-c2ccc(F)cc2)nc1S(=O)(=O)c1ccc(F)cc1 (configuration not stated)	–	1.31 µM (active)
Cc1ccc(C(=O)CC2(O)C(=O)N(Cc3ccccc3)c3ccccc32)c(C)c1 (configuration not stated)	-24	–
COC(=O)c1ccccc1NC(=O)CCS(=O)(=O)c1nc(-c2ccc3c(c2)OCO3)cc(C(F)(F)F)n1	-88.3	–
Nc1nc(Nc2ccccc2F)sc1C(=O)c1ccc(Cl)cc1	-5.15	–
COC(=O)c1cc2sc(C)cc2n1Cc1ccccc1	-16.6	–
COc1ccc(-c2cc(C(F)(F)F)nc(S(C)(=O)=O)n2)cc1	-88.8	–
COc1ccc(-c2nnc(SCC(=O)NCc3ccccc3)nc2-c2ccc(OC)c(OC)c2)cc1OC	–	18.5 µM (active)

Reference: PubChem BioAssay AID651784 (National Center for Advancing Translational Sciences (NCATS), 2012)
